For some of these results: Measured potencies and affinities stand elsewhere.
How the values were obtained:
Set-up in all cases: scale not given: direction of the effect not stated beside the values
[1] = target: Protein translocase subunit SecA (Escherichia coli (strain K12)) (UniProt P10408); experiment: Assay to Identify E. coli SecA ATPase Inhibitors; format: functional; settings: 30 µM
[2] = target: T1, Ubiquitin-activating enzyme e1, putative (Leishmania donovani (strain BPK282A1)) (UniProt E9BSI1); experiment: Leishmania donovani Ubiquitin Activating Enzyme (LdE1); format: functional; settings: 30 µM
T1 sequence (whole entry): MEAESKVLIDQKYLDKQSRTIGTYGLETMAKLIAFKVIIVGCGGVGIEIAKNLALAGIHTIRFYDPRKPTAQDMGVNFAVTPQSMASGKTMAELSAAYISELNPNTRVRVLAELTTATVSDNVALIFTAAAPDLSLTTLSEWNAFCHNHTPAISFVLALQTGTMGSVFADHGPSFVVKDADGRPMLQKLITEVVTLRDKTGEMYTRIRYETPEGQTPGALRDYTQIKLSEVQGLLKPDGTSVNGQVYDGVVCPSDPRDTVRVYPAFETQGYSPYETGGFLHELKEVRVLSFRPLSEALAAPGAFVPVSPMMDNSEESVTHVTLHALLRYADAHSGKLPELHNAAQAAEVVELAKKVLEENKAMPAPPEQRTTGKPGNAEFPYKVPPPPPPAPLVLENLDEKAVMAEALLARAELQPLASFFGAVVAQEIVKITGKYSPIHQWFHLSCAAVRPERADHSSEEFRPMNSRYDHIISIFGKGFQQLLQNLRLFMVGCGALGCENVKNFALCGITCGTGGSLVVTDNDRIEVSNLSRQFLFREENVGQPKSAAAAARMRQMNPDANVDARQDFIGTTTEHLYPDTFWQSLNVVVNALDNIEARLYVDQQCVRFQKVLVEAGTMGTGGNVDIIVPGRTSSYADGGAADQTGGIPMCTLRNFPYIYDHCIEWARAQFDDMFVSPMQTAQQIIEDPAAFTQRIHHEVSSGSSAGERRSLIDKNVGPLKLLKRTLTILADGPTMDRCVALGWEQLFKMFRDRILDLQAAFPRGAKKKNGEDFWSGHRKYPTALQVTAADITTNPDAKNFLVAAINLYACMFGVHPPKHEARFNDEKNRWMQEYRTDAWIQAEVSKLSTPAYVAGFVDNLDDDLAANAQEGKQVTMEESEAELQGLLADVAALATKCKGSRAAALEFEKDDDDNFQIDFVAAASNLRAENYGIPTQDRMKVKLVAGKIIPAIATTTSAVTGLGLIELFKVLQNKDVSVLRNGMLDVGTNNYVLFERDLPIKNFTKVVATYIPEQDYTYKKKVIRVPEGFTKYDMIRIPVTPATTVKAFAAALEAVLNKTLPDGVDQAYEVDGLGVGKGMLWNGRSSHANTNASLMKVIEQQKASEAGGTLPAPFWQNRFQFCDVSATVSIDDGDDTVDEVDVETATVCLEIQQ

[3] = target: AMP-activated protein kinase, AMPK (Homo sapiens) (UniProt P54646+O43741+P54619+Q9UGJ0+Q9Y478+Q13131+Q9UGI9); experiment: AMP-dependent Kinase enzyme assay. An in vitro enzyme assay that detects ADP turnover that is directly proportional to AMPK activity. This uses naive AMPK that is activated during the assay with MK-8722; format: functional; settings: 30 µM
[4] = target: Sialic acid-binding Ig-like lectin 9 (Homo sapiens) (UniProt Q9Y336); experiment: Hs-Siglec9 ALPHAscreen SOP 20170721; settings: 10 µM
Chain of Sialic acid-binding Ig-like lectin 9 (Homo sapiens) (Q9Y336 whole entry): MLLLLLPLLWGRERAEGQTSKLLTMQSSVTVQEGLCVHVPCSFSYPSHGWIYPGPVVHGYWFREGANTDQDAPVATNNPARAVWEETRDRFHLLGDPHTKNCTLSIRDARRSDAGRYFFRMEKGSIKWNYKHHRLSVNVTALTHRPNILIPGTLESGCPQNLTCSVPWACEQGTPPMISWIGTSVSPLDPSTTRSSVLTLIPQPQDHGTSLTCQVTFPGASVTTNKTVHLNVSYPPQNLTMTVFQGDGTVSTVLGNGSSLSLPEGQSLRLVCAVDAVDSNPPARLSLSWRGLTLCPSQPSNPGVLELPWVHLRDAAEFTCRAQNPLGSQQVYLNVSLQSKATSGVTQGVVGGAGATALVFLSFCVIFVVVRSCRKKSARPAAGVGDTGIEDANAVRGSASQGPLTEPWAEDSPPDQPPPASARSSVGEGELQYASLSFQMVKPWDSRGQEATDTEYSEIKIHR

Trypanosoma cruzi = experiment: Trypanosoma cruzi phosphomannomutase and mannose-1-phosphate guanylyltransferase assay; format: functional; settings: 10 µM
[5] = target: T2, Arginase-2, mitochondrial (Homo sapiens) (UniProt P78540); experiment: in vitro enzyme assay to detect the production of urea directly proportional to the activity of Arginase II; format: functional; settings: 33.3 µM; further: in the data most compounds retested in dose-response had high values
T2 sequence (whole entry): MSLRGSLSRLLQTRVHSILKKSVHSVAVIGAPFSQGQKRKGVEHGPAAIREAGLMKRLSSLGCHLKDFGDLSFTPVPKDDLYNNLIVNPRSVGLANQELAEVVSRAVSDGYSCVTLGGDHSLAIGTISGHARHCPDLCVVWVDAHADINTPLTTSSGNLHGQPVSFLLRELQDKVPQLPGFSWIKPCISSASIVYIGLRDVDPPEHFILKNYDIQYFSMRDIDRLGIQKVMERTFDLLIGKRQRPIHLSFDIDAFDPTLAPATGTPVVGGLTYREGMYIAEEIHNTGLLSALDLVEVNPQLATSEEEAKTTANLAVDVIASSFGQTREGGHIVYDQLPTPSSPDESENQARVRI

[6] = target: T3, Proteasome subunit beta (Trypanosoma cruzi) (UniProt O96673); experiment: Trypanosoma cruzi proteasome chymotrypsin-like activity (TcProtChymo) assay.; further: in the data most compounds retested in dose-response had high values; format: functional; settings: 9.37 µM
T3 sequence (whole entry): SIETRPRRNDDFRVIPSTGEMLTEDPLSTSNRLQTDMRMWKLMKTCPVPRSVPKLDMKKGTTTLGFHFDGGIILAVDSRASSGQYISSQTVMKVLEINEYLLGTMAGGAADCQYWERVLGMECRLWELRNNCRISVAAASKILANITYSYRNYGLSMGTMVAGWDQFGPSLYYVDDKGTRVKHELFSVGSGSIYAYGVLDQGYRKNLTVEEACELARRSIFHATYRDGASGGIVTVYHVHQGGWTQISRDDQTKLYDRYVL

Homo sapiens = organism: Homo sapiens; experiment: To identify inhibition of the IFN signalling (Jak-Stat) pathway via expression of an eGFP reporter gene under the control of an IFN-stimulated response element (ISRE) containing MxA promoter.; format: functional; settings: 30 µM
[7] = target: T4, Tyrosyl-tRNA synthetase, putative (Trypanosoma cruzi (strain CL Brener)) (UniProt Q4DSP6); experiment: Trypanosoma cruzi tyrosyl tRNA synthetase (TcYRS) _High Tyrosine SOP; format: functional; settings: 30 µM; further: in the data most compounds retested in dose-response had high values
T4 sequence (whole entry): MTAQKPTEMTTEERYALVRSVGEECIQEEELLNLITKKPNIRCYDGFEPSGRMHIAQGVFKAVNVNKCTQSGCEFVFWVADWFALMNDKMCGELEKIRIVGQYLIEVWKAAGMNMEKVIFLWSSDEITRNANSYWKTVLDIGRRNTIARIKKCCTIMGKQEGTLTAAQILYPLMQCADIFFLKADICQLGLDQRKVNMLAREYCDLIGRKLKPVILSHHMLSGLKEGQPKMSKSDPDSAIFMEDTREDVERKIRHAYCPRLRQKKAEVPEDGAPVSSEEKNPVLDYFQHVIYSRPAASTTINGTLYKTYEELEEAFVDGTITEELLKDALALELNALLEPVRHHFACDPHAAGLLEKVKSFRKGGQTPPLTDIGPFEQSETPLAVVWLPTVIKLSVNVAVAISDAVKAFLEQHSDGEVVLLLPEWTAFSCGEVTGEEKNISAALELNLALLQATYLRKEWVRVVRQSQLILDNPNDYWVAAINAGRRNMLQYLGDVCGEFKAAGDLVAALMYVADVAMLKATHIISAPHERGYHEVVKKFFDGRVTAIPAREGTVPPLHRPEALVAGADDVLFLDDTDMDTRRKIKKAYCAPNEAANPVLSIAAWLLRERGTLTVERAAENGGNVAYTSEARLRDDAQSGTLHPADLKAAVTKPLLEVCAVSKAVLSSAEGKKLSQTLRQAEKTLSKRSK

[8] = target: T4, Tyrosyl-tRNA synthetase, putative (Trypanosoma cruzi (strain CL Brener)); experiment: Trypanosoma cruzi tyrosyl tRNA synthetase (TcYRS) SOP; format: functional; settings: 30 µM
[9] = target: Chromo domain-containing protein 1 (Saccharomyces cerevisiae (strain ATCC 204508 / S288c) (Baker's yeast)) (UniProt P32657); experiment: ScCHD-1 Enzyme Inhibition Assay; format: functional; settings: 30 µM; further: in the data most compounds retested in dose-response had high values
Chain of Chromo domain-containing protein 1 (Saccharomyces cerevisiae (strain ATCC 204508 / S288c) (Baker's yeast)) (P32657 whole entry, the tested form may be a part): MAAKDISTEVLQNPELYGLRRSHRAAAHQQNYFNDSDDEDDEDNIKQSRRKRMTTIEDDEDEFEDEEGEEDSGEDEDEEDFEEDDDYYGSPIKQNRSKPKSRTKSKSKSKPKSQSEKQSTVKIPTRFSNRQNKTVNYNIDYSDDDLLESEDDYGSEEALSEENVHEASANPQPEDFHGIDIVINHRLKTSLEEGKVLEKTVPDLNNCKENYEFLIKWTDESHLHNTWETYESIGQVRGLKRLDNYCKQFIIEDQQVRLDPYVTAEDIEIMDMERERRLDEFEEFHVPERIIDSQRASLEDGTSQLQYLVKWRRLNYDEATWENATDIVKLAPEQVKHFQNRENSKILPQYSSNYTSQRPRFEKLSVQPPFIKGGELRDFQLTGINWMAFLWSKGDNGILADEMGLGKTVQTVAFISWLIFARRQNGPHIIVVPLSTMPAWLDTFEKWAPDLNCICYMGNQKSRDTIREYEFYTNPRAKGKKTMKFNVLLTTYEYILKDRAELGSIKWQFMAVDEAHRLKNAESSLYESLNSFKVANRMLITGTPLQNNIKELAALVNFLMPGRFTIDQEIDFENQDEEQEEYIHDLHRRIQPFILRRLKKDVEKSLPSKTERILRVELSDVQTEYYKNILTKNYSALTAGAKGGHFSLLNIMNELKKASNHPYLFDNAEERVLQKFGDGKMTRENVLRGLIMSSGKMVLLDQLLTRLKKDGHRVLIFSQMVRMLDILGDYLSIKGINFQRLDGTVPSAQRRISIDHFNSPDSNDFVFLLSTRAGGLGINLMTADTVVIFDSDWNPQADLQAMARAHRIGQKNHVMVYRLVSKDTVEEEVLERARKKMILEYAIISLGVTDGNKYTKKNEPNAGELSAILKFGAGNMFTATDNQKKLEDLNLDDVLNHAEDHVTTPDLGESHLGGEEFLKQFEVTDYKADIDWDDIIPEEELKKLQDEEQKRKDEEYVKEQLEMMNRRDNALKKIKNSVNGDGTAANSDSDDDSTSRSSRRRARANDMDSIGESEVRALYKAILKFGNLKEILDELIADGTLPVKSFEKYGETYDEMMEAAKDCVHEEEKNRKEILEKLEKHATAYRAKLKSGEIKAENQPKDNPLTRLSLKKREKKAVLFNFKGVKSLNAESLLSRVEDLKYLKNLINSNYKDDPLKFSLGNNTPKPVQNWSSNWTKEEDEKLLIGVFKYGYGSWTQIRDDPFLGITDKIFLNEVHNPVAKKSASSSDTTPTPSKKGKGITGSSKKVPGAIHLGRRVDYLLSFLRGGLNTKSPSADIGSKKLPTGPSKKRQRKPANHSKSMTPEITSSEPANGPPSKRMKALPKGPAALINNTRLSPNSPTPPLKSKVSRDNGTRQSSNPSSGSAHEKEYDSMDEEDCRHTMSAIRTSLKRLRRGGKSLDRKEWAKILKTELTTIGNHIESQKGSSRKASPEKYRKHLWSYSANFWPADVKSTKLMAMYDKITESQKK

Chain of Protein translocase subunit SecA (Escherichia coli (strain K12)) (P10408 whole entry): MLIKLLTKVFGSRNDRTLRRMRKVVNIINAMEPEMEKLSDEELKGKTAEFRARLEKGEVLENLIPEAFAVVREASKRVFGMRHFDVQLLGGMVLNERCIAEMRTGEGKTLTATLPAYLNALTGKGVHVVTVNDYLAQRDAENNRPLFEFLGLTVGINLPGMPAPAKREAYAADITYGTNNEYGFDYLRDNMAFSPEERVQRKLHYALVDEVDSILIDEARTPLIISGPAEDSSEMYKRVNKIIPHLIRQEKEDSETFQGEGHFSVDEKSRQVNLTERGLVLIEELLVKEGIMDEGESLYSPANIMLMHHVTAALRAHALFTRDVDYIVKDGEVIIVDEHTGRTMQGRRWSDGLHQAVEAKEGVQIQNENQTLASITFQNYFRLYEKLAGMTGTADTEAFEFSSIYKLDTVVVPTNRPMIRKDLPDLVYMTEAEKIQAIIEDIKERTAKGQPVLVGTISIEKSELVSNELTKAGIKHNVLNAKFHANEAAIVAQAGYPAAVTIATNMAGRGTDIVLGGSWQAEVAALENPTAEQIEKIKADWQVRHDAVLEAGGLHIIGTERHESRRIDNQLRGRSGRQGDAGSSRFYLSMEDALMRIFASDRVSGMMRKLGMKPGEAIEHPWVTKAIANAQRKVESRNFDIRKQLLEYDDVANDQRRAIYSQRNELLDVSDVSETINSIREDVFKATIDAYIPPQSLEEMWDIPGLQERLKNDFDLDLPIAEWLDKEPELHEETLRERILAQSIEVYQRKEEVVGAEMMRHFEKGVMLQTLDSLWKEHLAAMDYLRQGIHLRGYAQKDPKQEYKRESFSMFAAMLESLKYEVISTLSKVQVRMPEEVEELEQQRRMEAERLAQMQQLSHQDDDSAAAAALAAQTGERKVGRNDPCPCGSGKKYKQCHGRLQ

Row | Compound | Percent Effect [1] [%] | Percent Effect [2] [%] | Percent Effect [3] [%] | Percent Effect [4] [%] | Percent Effect (Trypanosoma cruzi) [%] | Percent Effect [5] [%] | Percent Effect [6] [%] | Percent Effect (Homo sapiens) [%] | Percent Effect [7] [%] | Percent Effect [8] [%] | Percent Effect [9] [%]
1 | Cn1ccnc1CN1CCCC(Cc2ccccn2)C1 (stereo not drawn) | -7.44 | 20.3 | -4.84 | 1.21 | 4.94 | -2.55 | 13.6 | 1.89 | 4.3 | 16.9 | -20.2
2 | CC(NC(=O)c1cccs1)C(=O)NCc1ccccc1CN1CCCC1 (stereo not drawn) | -4.29 | 23.4 | -5.29 | 2.04 | 4.12 | 3.2 | 12.5 | 5.06 | 12.6 | 21.9 | -11.2
3 | CNCC(=O)N1CC(c2cc(Nc3ncccn3)nc(C)n2)C1 | 0.103 | 10.7 | 6.11 | -7.15 | -4.33 | -1.63 | 8.9 | 13.8 | 10.6 | 16.7 | -1.56
4 | COCCn1ccc(=O)c(OCC(=O)Nc2cccc(C(C)=O)c2)c1C | -2.27 | 12 | 3.85 | 5.25 | 0.982 | -5.11 | 13.5 | -24.6 | 8.47 | 20.5 | -3.7
5 | CCC(C)NC(=O)N1CCCn2cnc(CO)c2C1 (stereo not drawn) | -0.731 | 2.74 | 1.02 | 5.8 | 0.198 | 2 | 4.54 | 6.37 | 6.25 | 6.17 | 1.09
6 | CC(=O)N1CCN(C(=O)C(C)n2cncn2)CC1 (stereo not drawn) | -3.75 | 8.86 | 5.62 | 3.27 | 1.13 | -1.5 | 10.3 | 1.42 | 5.21 | 12.7 | -21.9
7 | Cc1ncc(CNC(=O)CCc2cccc(F)c2)c(C2CCCN2C)n1 (stereo not drawn) | -7.92 | 9.46 | -0.703 | 1.74 | 0.988 | -3.94 | 5.15 | 2.42 | 2.15 | 9.09 | -19.1
8 | Cc1nn(C)c(C)c1C1CCCN1Cc1nc(C)c2ccccc2n1 (stereo not drawn) | -3.55 | 3.8 | 1.88 | -0.0747 | 1.74 | 1.94 | 2.06 | -6.74 | 20.8 | 25.3 | -22.5

— ChEMBL document CHEMBL3988442, “University of Dundee, Small-Polar-MMV Screening Library” (2021)
